Test results as given in PubChem BioAssay (NCI).
Compounds without any hit were thinned out: in the full panel of roughly 83,000, 20% have a hit.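 How to read the values: 0–100, growth inhibition (40 = 60% inhibited); 0, no net growth; -100 to 0, cell death (-40 = 40% of starting cells died; -100 = all dead).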 A number with no mark means an inactive call. Activity calls are given as the source filed them. How the source made its calls: active means growth percent below 10; inactive means the rest.

Legend:
Experiment in all cases: NCI-60 one-dose screen, 48 h (100 = growth as untreated, 0 = no growth, -100 = all killed)
Settings in all cases: 10 µM unless noted
SK-MEL-2 melanoma = tested on: SK-MEL-2 melanoma
EKVX NSCLC = tested on: EKVX NSCLC
SN12C renal = tested on: SN12C renal
UO-31 renal = tested on: UO-31 renal
TK-10 renal = tested on: TK-10 renal
ACHN renal = tested on: ACHN renal
CAKI-1 renal = tested on: CAKI-1 renal
A498 renal = tested on: A498 renal
CCRF-CEM leukemia = tested on: CCRF-CEM leukemia
MOLT-4 leukemia = tested on: MOLT-4 leukemia
SR leukemia = tested on: SR leukemia
RPMI-8226 leukemia = tested on: RPMI-8226 leukemia
OVCAR-8 ovarian = tested on: OVCAR-8 ovarian
OVCAR-5 ovarian = tested on: OVCAR-5 ovarian
OVCAR-4 ovarian = tested on: OVCAR-4 ovarian
OVCAR-3 ovarian = tested on: OVCAR-3 ovarian
HS 578T breast = tested on: HS 578T breast
NCI/ADR-RES ovarian = tested on: NCI/ADR-RES ovarian
SK-OV-3 ovarian = tested on: SK-OV-3 ovarian
IGROV1 ovarian = tested on: IGROV1 ovarian

SMILES	growth (SK-MEL-2 melanoma)	growth (EKVX NSCLC)	growth (SN12C renal)	growth (UO-31 renal)	growth (TK-10 renal)	growth (ACHN renal)	growth (CAKI-1 renal)	growth (A498 renal)	growth (CCRF-CEM leukemia)	growth (MOLT-4 leukemia)	growth (SR leukemia)	growth (RPMI-8226 leukemia)	growth (OVCAR-8 ovarian)	growth (OVCAR-5 ovarian)	growth (OVCAR-4 ovarian)	growth (OVCAR-3 ovarian)	growth (HS 578T breast)	growth (NCI/ADR-RES ovarian)	growth (SK-OV-3 ovarian)	growth (IGROV1 ovarian)
c1ccc(CCSc2ncnc3nc[nH]c23)cc1	53.6%	73.4%	86.5%	84.4%	122%	90.7%	86.7%	86.3%	92.6%	92.4%	52.8%	82.1%	66.9%	114%	84.8%	116%	100%	99.2%	–	–
CC[C@H](C)[C@@H]1NC(=O)[C@H](Cc2ccc(O)cc2)N(C)C(=O)[C@H](Cc2ccccc2)NC(=O)CN(C)C(=O)[C@@H]2CCCN2C(=O)[C@@H](Cc2ccccc2)N(C)C(=O)[C@H](CC(C)C)NC1=O	-50.4% (active)	-3.63% (active)	-13.7% (active)	44.4%	6.34% (active)	4.52% (active)	11.4%	-3.73% (active)	-7.96% (active)	2.71% (active)	4.5% (active)	-33.3% (active)	5.34% (active)	-7.89% (active)	–	-10.7% (active)	-12% (active)	70.7%	4.76% (active)	-8.42% (active)
CC(C)CN(C(=O)c1ccc(Cl)cc1)c1c(N)n(CC(C)C)c(=O)[nH]c1=O	96.4%	106%	87.8%	98.2%	125%	101%	50.2%	108%	93.1%	97.2%	64.1%	84.8%	93.8%	88.3%	–	115%	84.8%	101%	26.8%	–
O=[N+]([O-])c1cccc(-c2nc(-c3ccc(Cl)cc3Cl)cn2-c2ccccc2)c1	52.4%	-8.4% (active)	11.5%	2.03% (active)	29.3%	-52.1% (active)	-68.8% (active)	-33.2% (active)	95.5%	45.4%	-65% (active)	61.7%	-59.2% (active)	12.1%	-93.3% (active)	-55.9% (active)	-38.8% (active)	-1.46% (active)	–	29.7%
CC[N+](CC)(CCCC(C)[N+]1(Cc2ccccc2)C(C)=CC=C1C)Cc1ccccc1 (stereo unspecified)	102%	78.1%	85.1%	91.2%	93.8%	100%	101%	87.5%	74.1%	84%	90.1%	33.6%	101%	88.1%	62.1%	64%	–	97.7%	101%	62.4%
CCOC(=O)c1c(SC)nn(-c2cc(=O)[nH]c3ccc(Br)cc23)c1N	99%	88.2%	108%	81%	110%	98.3%	87.2%	110%	111%	111%	91%	101%	95.6%	112%	86.2%	105%	91.8%	100%	–	102%
CC1(c2ccccc2)NC(=O)N(CC(=O)Nc2cccc(I)c2)C1=O (stereo unspecified)	77.5%	106%	96.9%	69.8%	96.1%	91.4%	72.9%	70.5%	88.5%	85.3%	71.1%	74.1%	91.9%	89.7%	90.3%	90.2%	44.9%	92.7%	87.5%	–
COc1ccccc1-c1c(-c2ccc(Cl)cc2)c2cc3c(cc2[nH]c1=O)OCCO3	80.5%	53.6%	85.4%	61.9%	86%	70.5%	54.9%	86.8%	41.7%	3.15% (active)	45.8%	-57.2% (active)	68.5%	91.1%	68.5%	64.5%	–	72.3%	101%	77%
COc1ccc(-c2nc(SC)nc(N3CCOCC3)c2C#N)cc1	101%	97.7%	96.5%	67.4%	97.5%	94.3%	81.4%	63.1%	88.7%	87.6%	78.9%	91.2%	98.1%	99.7%	100%	98.5%	98.4%	94%	89.4%	85%
Cc1ccc(/C=C/C(=O)c2ccc(N)cc2)c(C)c1	99%	109%	4.51% (active)	11.7%	106%	39.3%	84.1%	97.3%	-45.3% (active)	-41.1% (active)	-45.1% (active)	33%	17.3%	103%	–	21.7%	100%	62.2%	122%	12%
COc1cc2ncnc(Nc3ccc(C(=O)/C=C/c4ccc(C(F)(F)F)cc4F)cc3)c2cc1OC	105%	90%	101%	75.4%	110%	92.3%	88.2%	97.4%	83.8%	68.3%	63.4%	12.8%	101%	103%	105%	101%	66.8%	102%	123%	94.2%
CN1CCN(Cc2ccc(NC(=O)c3cncc(C#Cc4cnccc4C(F)(F)F)c3)cc2C(F)(F)F)CC1	73.4%	87.6%	75.7%	67.2%	109%	75.8%	93.8%	78.4%	82.9%	45.7%	37.3%	70.6%	92.2%	67.4%	–	105%	53%	–	89%	58.3%
CC(C)(O)C1CCCN1C(=O)c1ccccc1I (stereo unspecified)	132%	97.7%	95%	82.7%	107%	105%	88.2%	73.6%	41.1%	-67.6% (active)	106%	92.6%	109%	87.3%	25.4%	92.5%	85.7%	87.8%	–	87.6%
COc1ccc(C(O)c2cc3c(N)c(C(=O)Nc4cccc(Br)c4C)sc3nc2C)cc1 (stereo unspecified)	9.35% (active)	37.7%	17.9%	33.5%	27%	29.1%	41.1%	-16.1% (active)	16.4%	23.1%	1.86% (active)	7.3% (active)	17.4%	39.6%	47.4%	-14.4% (active)	21.8%	14.1%	30.8%	24.8%
COc1cc2nc(-c3ccc(-c4nn[nH]n4)cc3)[nH]c(=O)c2cc1OC	122%	108%	140%	86.3%	246%	111%	-1.66% (active)	147%	114%	95.5%	97.8%	81.8%	105%	99.4%	115%	112%	110%	101%	108%	108%
CC(N)C(=O)NNc1n[nH]c(=S)n1N (stereo unspecified)	105%	93.9%	102%	83%	108%	108%	93.9%	94.8%	102%	107%	103%	104%	100%	92.9%	105%	97.6%	88.2%	99.9%	109%	98.8%
